Results reported in PubChem BioAssay (NCI).
This is part of a sample that, as a whole, favours compounds with a hit. Of some 79,000 tested, about 15% had one in any assay. Activity calls are given as the source filed them. No stated cut-off is given here; in the data, active means growth inhibition above about 70%; inactive means the rest.

How the values were obtained:
[1] = NCI Yeast Anticancer Drug Screen. Data for the rad52 strain (AID 147);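 further: 0% = growth of vehicle-treated control cultures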; settings: S. cerevisiae rad52 mutant growth inhibition, hits give high values
Outline: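 DNA repair-defective yeast; compound exposure; growth scored against vehicle controls.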

[2] = NCI Yeast Anticancer Drug Screen. Data for the wt1 strain (AID 149);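 further: 0% = growth of vehicle-treated wt1 cultures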; settings: S. cerevisiae wt1 strain (SPY 50644) growth inhibition, hits give high values
Outline: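 Each compound is tested on wt1 yeast and the loss of growth versus vehicle gives the inhibition value.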

[3] = NCI Yeast Anticancer Drug Screen. Data for the rad50EPP+ strain (AID 151);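 further: 0% = growth of vehicle-treated control cultures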; settings: S. cerevisiae rad50 mutant strain, hits give high values
Outline: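 rad50EPP+ yeast treated with test compounds. Readout: growth vs vehicle control.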

[4] = NCI Yeast Anticancer Drug Screen. Data for the mgt1 strain (AID 153); settings: S. cerevisiae mgt1 mutant growth inhibition, hits give high values
Outline: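 Growth inhibition relative to vehicle controls was scored for the mgt1 yeast strain after compound exposure.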

[5] = NCI Yeast Anticancer Drug Screen. Data for the rad50 strain (AID 155);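 further: 0% = growth of vehicle-only cultures of the same strain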; settings: S. cerevisiae rad50 strain growth inhibition, hits give high values
Outline: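 Vehicle-treated cultures provide the reference for the growth inhibition reported for compound-exposed, repair-deficient yeast.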

[6] = NCI Yeast Anticancer Drug Screen. Data for the mec2-1 strain (AID 157); settings: S. cerevisiae mec2-1 strain, hits give high values
Outline: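 Growth inhibition is read against vehicle-treated controls after compound exposure of the mec2-1 yeast strain, which is defective in DNA damage repair or cell cycle control.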

[7] = NCI Yeast Anticancer Drug Screen. Data for the rad14 strain (AID 159);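 further: 0% = growth of vehicle-treated control cultures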; settings: S. cerevisiae rad14 strain growth inhibition, hits give high values
Outline: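 Inhibition of growth is reported for a repair-deficient yeast mutant following compound treatment, calculated relative to cultures that received vehicle.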

[8] = NCI Yeast Anticancer Drug Screen. Data for the sgs1 mgt1 strain (AID 161);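 further: 0% = growth of cultures given vehicle only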; settings: S. cerevisiae sgs1 mgt1 strain, hits give high values
Outline: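 Compounds are added to genetically altered yeast, and growth is compared with cultures given vehicle alone to give percent inhibition.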

[9] = NCI Yeast Anticancer Drug Screen. Data for the CLN2oe strain (AID 163);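 further: 0% = growth of vehicle-only control cultures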; settings: S. cerevisiae CLN2oe strain, hits give high values
Outline: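 Compound-treated yeast; growth vs vehicle ctrl = % inhibition. Genetically altered strain (cell-cycle control).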

[10] = NCI Yeast Anticancer Drug Screen. Data for the cln2 rad14 strain (AID 165);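 further: 0% = growth equal to vehicle treated cultures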; settings: S. cerevisiae cln2 rad14 strain, hits give high values
Outline: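 Growth inhibition, relative to vehicle-treated controls, is the read-out. The test organism is a yeast strain with defined genetic alterations, cln2 rad14.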

[11] = NCI Yeast Anticancer Drug Screen. Data for the bub3 strain (AID 167); settings: S. cerevisiae bub3 mutant strain, hits give high values
Outline: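 Mutant yeast screening strain plus compound; vehicle-treated cultures serve as the 0% inhibition reference.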

[12] = NCI Yeast Anticancer Drug Screen. Data for the wt2 strain (AID 169); settings: S. cerevisiae wt2 strain growth inhibition, hits give high values
Outline: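 Compound exposure of yeast; growth compared with vehicle controls; inhibition reported.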

[13] = NCI Yeast Anticancer Drug Screen. Data for the mlh1 strain (AID 171);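 further: 0% = growth of vehicle-treated control cultures of the same strain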; settings: S. cerevisiae mlh1 strain growth inhibition, hits give high values
Outline: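 Compounds are applied to a genetically altered yeast strain, and its growth is compared with that of vehicle-treated cultures to give percent inhibition.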

[14] = NCI Yeast Anticancer Drug Screen. Data for the sgs1 strain (AID 173);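 further: 0% = growth of vehicle-only control cultures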; settings: S. cerevisiae sgs1 mutant, hits give high values
Outline: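 Compounds applied to genetically altered yeast; growth compared with vehicle-treated cultures to give % inhibition.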

[15] = NCI Yeast Anticancer Drug Screen. Data for the mlh1 rad18 strain (AID 175); settings: S. cerevisiae mlh1 rad18 strain growth inhibition, hits give high values
Outline: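 Cells of a genetically altered yeast strain, deficient in DNA damage repair, were treated with compound. Their growth was then compared with that of vehicle-treated cultures to give inhibition.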

[16] = NCI Yeast Anticancer Drug Screen. Data for the rad18 strain (AID 177); settings: S. cerevisiae rad18 mutant growth inhibition, hits give high values
Outline: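 Compounds are applied to a repair-deficient yeast strain, and growth is compared with that of vehicle-treated cultures to give percent inhibition.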

[17] = at 5.0 µM (retest, dose inferred, filed as 0.5)
[18] = at 50.0 µM (retest, dose inferred, filed as 5.0)

Measured: growth inhibition

O=C1C=C(c2ccccc2)OC1(c1ccccc1)N1CCOCC1 (stereo not drawn)
inactive: [1]; at 1.2 µM -1% | [1]; at 3.7 µM -1% | [1]; at 11.0 µM 3% | [1]; at 33.0 µM 16% | [2]; at 1.2 µM -1% | [2]; at 3.7 µM 2% | [2]; at 11.0 µM -4% | [2]; at 33.0 µM -7% | [3]; at 1.2 µM 3% | [3]; at 3.7 µM 7% | [3]; at 11.0 µM 7% | [3]; at 33.0 µM 10% | [3]; at 100.0 µM 17% | [4]; at 1.2 µM -5% | [4]; at 3.7 µM -6% | [4]; at 11.0 µM -4% | [4]; at 33.0 µM 59% | [5]; at 1.2 µM 1% | [5]; at 3.7 µM 4% | [5]; [17] -20% | [5]; at 11.0 µM 1% | [5]; at 33.0 µM 19% | [5]; [18] 69% | [5]; at 50.0 µM -0.2% | [6]; at 1.2 µM -1% | [6]; at 3.7 µM 4% | [6]; [17] -12% | [6]; at 11.0 µM 3% | [6]; at 33.0 µM 8% | [6]; [18] 0% | [6]; at 50.0 µM -5.95% | [7]; at 1.2 µM -2% | [7]; at 3.7 µM -1% | [7]; at 11.0 µM -1% | [7]; at 33.0 µM 9% | [8]; [17] -2% | [8]; at 50.0 µM 55.7% | [9]; at 1.2 µM 1% | [9]; at 3.7 µM -4% | [9]; at 11.0 µM 6% | [9]; at 33.0 µM 0% | [10]; [17] 2% | [10]; [18] 14% | [10]; at 50.0 µM 19.9% | [11]; at 1.2 µM 0% | [11]; at 3.7 µM -1% | [11]; [17] -1% | [11]; at 11.0 µM 4% | [11]; at 33.0 µM 14% | [11]; [18] 44% | [11]; at 50.0 µM -27.7% | [12]; at 1.2 µM 0% | [12]; at 3.7 µM -1% | [12]; at 11.0 µM -3% | [12]; at 33.0 µM 52% | [13]; at 1.2 µM 3% | [13]; at 3.7 µM 1% | [13]; at 11.0 µM -7% | [13]; at 33.0 µM 55% | [14]; at 1.2 µM 0% | [14]; at 3.7 µM 0% | [14]; at 11.0 µM 4% | [15]; [17] -17% | [15]; at 50.0 µM -1.85% | [16]; at 1.2 µM 1% | [16]; at 3.7 µM -4% | [16]; at 11.0 µM -2% | [16]; at 33.0 µM 7%
active: [1]; at 100.0 µM 98% | [2]; at 100.0 µM 98% | [4]; at 100.0 µM 98% | [5]; at 100.0 µM 98% | [6]; at 100.0 µM 98% | [7]; at 100.0 µM 98% | [8]; [18] 90% | [9]; at 100.0 µM 97% | [11]; at 100.0 µM 98% | [12]; at 100.0 µM 98% | [13]; at 100.0 µM 98% | [14]; at 33.0 µM 76% | [14]; at 100.0 µM 98% | [15]; [18] 75% | [16]; at 100.0 µM 98%
